For 24 compounds, AlphaScreen counts results are on record in PubChem BioAssay AID1259351 (ICCB-Longwood Screening Facility, Harvard Medical School, 2017).

The list shows a part of the results. A number with no mark means an inactive call. Active and inactive are the calls of the source.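 The calls were made as follows: active = inhibition score at or above a set limit, where the score is 100 minus the three-replicate mean percent of control signal; inactive = the rest.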

This assay has as its target Guanine nucleotide-binding protein G(i) subunit alpha-3 (Homo sapiens) (UniProt P08754). Kind of assay: inhibitors of GIV binding to Galpha-i3, confirmation, orthogonal assay for GIV-Galpha-i inhibitor project, biochemical, AlphaScreen, His-GIV, GST-Galphai3 (AID 1259351). Conditions: purified proteins, 90 min, at 100 µM, active compounds read low. On the technique in general: Bead proximity is the source of the signal in Alpha formats.
As for `COc1ccc(N=Nc2c(-c3ccc(OC)cc3)[nH]oc2=O)cc1`, the AlphaScreen counts was 54000.

Turning to `COC(=O)Cn1nc2c(-c3nc(-c4ccc(Cl)cc4)no3)cccn2c1=O`, the AlphaScreen counts is 27400.

In the case of `COc1ccccc1CNc1ncc2nc(-c3ccccc3)oc2n1`, the AlphaScreen counts was 40200.

Consider `Cc1ccc(N2C(=O)/C(=C/c3ccc(OCC(=O)O)c(Br)c3)C(=O)NC2=S)cc1`, for which the AlphaScreen counts was 6910 (active).

Regarding `CCC(=O)N1CCc2cc(N3CC(C(=O)N4CCN(C(C)C)CC4)CC3=O)ccc21` (centres undefined), the AlphaScreen counts is 27700.

Take `COc1ccccc1N1C(=O)/C(=C/c2ccc(Cl)cc2)C=C1c1ccccc1`: the AlphaScreen counts was 45900.

`O=C(O)CCC(C(=O)O)N1C(=O)/C(=C\c2ccco2)SC1=S` (centres undefined): the AlphaScreen counts was 2280 (active).

For the compound `CC1=NOC(=O)C1C(c1cccc(Br)c1)c1c(C)[nH]n(-c2ccccc2)c1=O` (centres undefined), the AlphaScreen counts was 2770 (active).

As for `CCOc1cc(/C=C2/C(=O)N(c3nn[nH]n3)N=C2C)cc(Cl)c1OCC`, the AlphaScreen counts was 1950 (active).

Consider `O=C(O)c1c2ccccc2[nH]c2c1oc1cc(=O)ccc12`, for which the AlphaScreen counts was 19100 (active).

Regarding `COc1ccc(Nc2cc(C(=O)NCCCN(C)c3ccccc3)c3ccccc3n2)c(OC)c1`, the AlphaScreen counts is 33800.

On to `CCOC(=O)C1=C(C)N(c2ccc(OC)cc2)C(=O)/C1=C\c1ccco1`, for which the AlphaScreen counts is 21400 (active).

Take `O=C(O)c1cc(NS(=O)(=O)c2ccc3c(c2)CCCC3)cnc1N1CCOCC1`: the AlphaScreen counts is 28400.

For `Cc1ccc(C(=O)N2CCc3cc(CNC(=O)c4ccc(Br)cc4)ccc32)cc1`, the AlphaScreen counts is 29400.

Turning to `CC(=O)Nc1ccc(Nc2c3c4c(cccc4[nH]c2=O)C(=O)c2ccccc2-3)cc1`, the AlphaScreen counts is 27100.

With `CC(=O)Oc1cccc2c1C(=O)C=CC2=O`, the AlphaScreen counts is 35600.

`N#CC(C#N)=C(C#N)/C=C/n1c2ccccc2c2ccccc21`: the AlphaScreen counts was 4560 (active).

Turning to `COC1=C(N2CCOCC2)C(=O)c2ccccc2C1=O`, the AlphaScreen counts was 29700 (active).

In the case of `Cn1cccc1/C=C1\C(=O)NC(=S)N(c2ccccc2)C1=O`, the AlphaScreen counts is 799 (active).

With `Cc1nn(-c2ccccc2)c2sc(-c3noc(-c4ccccc4F)n3)cc12`, the AlphaScreen counts is 31800.

Turning to `Cc1ccc(NC(=O)c2nc[nH]c2C(=O)N2CCCCC2)c(C(=O)c2ccccc2)c1`, the AlphaScreen counts is 27800.

Turning to `N#CSc1cc(SC#N)c(N)nc1N`, the AlphaScreen counts was 24300 (active).

As to `CCOC(=O)c1nc2cc(C)c(C)cc2nc1NC1CCCCC1`, the AlphaScreen counts is 38900.

With `O=C(NN=c1c(=O)c2ccccc2c1=O)c1ccncc1`, the AlphaScreen counts was 28200.
